TLR9-MyD88 block: blocks human TLR9 binding to MyD88. CHO BLA complementation TLR9-MyD88, CCF4 FRET ratio. inhibition, % at 4.98 µM. actives 0.21% (n = 340,000). AID 504734;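 active = inhibition above the mean over all tested compounds plus 3 SD, cut at about 21% in these data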;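 also: 0% = DMSO only wells and 100% = clavulanate BLA inhibitor control wells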
NPR2 activator: GC-B (human) receptor activation; activation, % at 10 µM; AID 1920062; actives 0.11% (n = 370,000); HEK293-GC-B cells, CNP EC30, cGMP TR-FRET; 0% at EC30 CNP, 100% saturating CNP;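 active = activation at 10 µM reaching about 35% in either raw or pattern-adjusted values, limit read from the data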
NOD2-RIPK2 inh: inhibitors of human NOD2-RIPK2 interaction; O43353; CHO BLA complementation NOD2-RIPK2, CCF4 ratio; inhibition, % at 4.98 µM; actives 0.38% (n = 360,000); AID 624267; in the data active = inhibition above about 21%;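 also: 0% = vehicle only and 100% = reference blocker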
Target sequence (O43353 whole entry, looked up): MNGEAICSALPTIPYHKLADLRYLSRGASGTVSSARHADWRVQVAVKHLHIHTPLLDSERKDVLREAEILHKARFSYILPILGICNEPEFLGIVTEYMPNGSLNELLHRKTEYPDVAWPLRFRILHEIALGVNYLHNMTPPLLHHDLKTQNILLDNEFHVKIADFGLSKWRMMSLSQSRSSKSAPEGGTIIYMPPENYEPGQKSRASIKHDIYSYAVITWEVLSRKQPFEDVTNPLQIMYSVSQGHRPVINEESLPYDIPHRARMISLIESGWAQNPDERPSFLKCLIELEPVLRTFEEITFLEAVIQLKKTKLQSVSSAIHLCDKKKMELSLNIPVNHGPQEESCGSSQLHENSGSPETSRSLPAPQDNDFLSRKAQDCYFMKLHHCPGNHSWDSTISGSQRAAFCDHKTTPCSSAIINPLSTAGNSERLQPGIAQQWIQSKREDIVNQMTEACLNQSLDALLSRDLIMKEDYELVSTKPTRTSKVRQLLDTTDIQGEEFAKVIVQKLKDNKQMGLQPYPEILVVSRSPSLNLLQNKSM
Neddylation inh: inhibitors of human cullin neddylation | P61081+Q13564 | TR-FRET cullin neddylation, biochemical | inhibition, % at 25 µM | actives 0.58% (n = 360,000) | AID 651699; in the data active = inhibition above about 36%
TLR4-MyD88 BLA: blocks binding of human TLR4 to MyD88 | O00206+Q99836 | HeLa CL3-4 TLR4/MyD88 BLA complementation, FRET ratio | inhibition, % at 8.4 µM | actives 0.18% (n = 200,000) | AID 861; in the data active = inhibition above about 25%;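 also: 0% = vehicle and 100% = reference inhibitor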
GC-A act: GC-A (human) enzyme activation | HEK293 GC-A cells, cGMP TR-FRET, EC30 ANP; 0% at EC30 ANP, 100% saturating ANP | activation, % at 10 µM | actives 0.14% (n = 370,000) | AID 1671463; in the data active = activation above about 40%
Neddyl inh conf: confirmation of human cullin neddylation inhibitors | shares compounds with Neddylation inh | TR-FRET cullin neddylation biochemical assay | calls only at 25 µM | actives 13% (n = 1,800); in the data active = inhibition above about 40%;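 also: neddylation substrate is the cullin 1 ring ligase complex with SKP2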
* marks the source's active call; other numbers are inactive results; i = inactive; · = not tested or not shown; + = active, no number; ! = not confirmed by another sample. An excerpt weighted towards active compounds, which were near 1.2% of everything screened.

SMILES | TLR9-MyD88 block | NPR2 activator | NOD2-RIPK2 inh | Neddylation inh | TLR4-MyD88 BLA | GC-A act | Neddyl inh conf
O=[N+]([O-])c1nn(-c2ccc(Cl)cc2)n(O)c1=NCc1ccncc1 | 1 | -6 | -3 | -49 | 0 | 9 | ·
Cc1ccc(/C=N/NC(=O)c2cccc(S(=O)(=O)Nc3cccc(Cl)c3)c2)o1 | 0 | 2 | -4 | 43* | -12 | -2 | i
COc1ccc(/C=N/NC(=O)c2ccc(CN3C(=O)c4cccc5cccc3c45)cc2)cc1O | 12 | 0 | -10 | · | 18 | -2 | ·
CCC[C@H]1[C@H](N)CC[C@@]23CCCN2C(=O)CCC[C@@H]13 | · | -3 | · | · | · | -2 | ·
Cc1cc2nc3c(=O)n(CCc4ccccc4)c(=O)[nH]c3nc2cc1N | 5 | -3 | 12 | -74 | · | 2 | ·
CCCc1cc(=O)oc2c(C)c(OCC(=O)N3CCC[C@@H]3C(=O)O)ccc12 | -3 | -1 | 7 | 46* | · | 1 | i
O=C(NCc1ccccc1Br)c1cccc2c1C(=O)c1ccc(N3CCC(Cc4ccccc4)CC3)cc1S2(=O)=O | 15 | · | 8 | -64 | · | · | ·
O=C1N/C(=N/NC(=O)c2cccc3ccccc23)S/C1=C\c1ccccc1OCc1ccccc1 | -8 | 7 | -6 | · | 6 | -22 | ·
Cc1ccc(-c2nnc(Nc3ccc(CC(N)=O)cc3)c3ccccc23)cc1 | 0 | -2 | -15 | 45* | -1 | 4 | i
CCc1nnc(NC(=O)c2ccc(-c3ccccc3F)o2)s1 | 10 | 7 | 2 | 42* | 0 | 1 | i
COCC#Cc1ccc(CC[C@H]2O[C@H]3CC[C@@H](CO)O[C@H]3C[C@H]2n2cc(C(C)(C)O)nn2)cc1 | · | -4 | · | · | · | 2 | ·
COc1ccc(-c2csc(NC(=O)c3cc(-c4cccs4)nc4ccccc34)n2)c(OC)c1 | -7 | 1 | -17 | 44* | -4 | 1 | i
CCCOc1ccc(/C=c2\sc3ncnn3c2=O)cc1 | 2 | -2 | 5 | 2 | 1 | 69* | ·
O=C(/C=C/c1ccccc1O)c1ccccc1 | -2 | -2 | -3 | 3 | · | 3 | ·
COc1cc(/C=C/C(=O)Nc2ccc(N3CCCCC3)c(S(=O)(=O)Nc3ccccc3Cl)c2)cc(OC)c1OC | 1 | 3 | -6 | 42* | -8 | -4 | i
CCOC(=O)c1cnn2c(N)c(C#N)cnc12 | -5 | -1 | -4 | 39* | -7 | 3 | i
Cc1ccc(NC(=O)CN(C)C(=O)Cc2ccc(Cl)c(Cl)c2)cc1 | -6 | 2 | -6 | -7 | · | -4 | ·
O=C(/C=C/c1ccncc1)c1ccc(NC(=O)c2ccccc2F)cc1 | 25* | · | 64* | -55 | 9 | · | ·
CC(Oc1ccccc1F)c1ccnc2nc(/N=C/N(C)C)nn12 (configuration not stated) | -12 | -1 | -3 | 47* | -18 | 3 | i
COc1ccc(/C=C/c2ccc3c(Br)ccc(O)c3n2)cc1 | 17 | -7 | 7 | -5 | · | 6 | ·
Cn1cccc1C(=O)N1CCN(S(=O)(=O)c2ccc([N+](=O)[O-])cc2)CC1 | · | 1 | · | · | · | 2 | ·
C#CCOc1ccc(C2C(C#N)=C(N)Oc3cc(O)ccc32)cc1 (configuration not stated) | -1 | -3 | 8 | 56* | · | 8 | i
CN(C)c1ccc(/C=N/NC(=O)Cn2nnc3ccccc32)cc1 | 2 | -1 | -1 | 40* | 0 | -5 | i
COc1ccc2c(CCN3C(=O)c4ccccc4C3=O)c(-c3c(CCN4C(=O)c5ccccc5C4=O)c4ccccc4n3C(=O)OC(C)(C)C)[nH]c2c1 | · | -4 | · | · | · | 0 | ·
CN(C)CCN(Cc1ccccc1)C(=O)C1CCN(c2ncnc3c2nc2n3CCCCC2)CC1 | 4 | 3 | 2 | 43* | · | 1 | i
SMILES | TLR9-MyD88 block | NPR2 activator | NOD2-RIPK2 inh | Neddylation inh | TLR4-MyD88 BLA | GC-A act | Neddyl inh conf
CC1(C)Cc2c(C#N)c(SCc3ccccc3)nc(N3CCOCC3)c2CO1 | 2 | 52* | -6 | -1 | -4 | 21 | ·
CCOC(=O)[C@@]12CCC3=C1N(CCC3)C(=O)[C@H](CC(=O)N1CCC(c3ccccc3)CC1)C2 | · | 6 | · | · | · | -2 | ·
CCN(CC)S(=O)(=O)c1cccc(-c2nn(-c3ccccc3)cc2/C=C(\C#N)C(=O)NCc2ccco2)c1 | -7 | 12 | -1 | 39* | 3 | 5 | i
c1ccc(Cn2c(-c3ccccc3)nc3nc4ccccc4nc32)cc1 | -5 | 1 | -2 | 44* | 0 | -4 | i
CC1(C)CC2(CCO1)C(Nc1ccccc1)=NC(=S)N2CC(N)=O (configuration not stated) | -5 | -4 | -3 | 36* | · | 5 | i
CN(C)c1ccc(/C=N/NC(=O)CCCCCNC(=O)c2ccccc2)cc1 | -1 | 0 | 0 | 43* | · | -5 | +
C[C@@H]1CN[C@H](CCO)/C1=C\c1ccccc1 | -15 | 1 | -3 | 1 | · | 2 | ·
O=C(NCC(F)(F)F)c1cc2c(c(-c3cccc(-c4ccccc4F)c3)n1)[C@H](CCO)N(C(=O)CC1CC1)C2 | · | -1 | -5 | -9 | · | -4 | ·
O=C(O)CNS(=O)(=O)c1ccc2[nH]c(=O)c(=O)[nH]c2c1 | -3 | 2 | -1 | 40* | 5 | -1 | i
CCOC(=O)c1c(C)[nH]c(C2=NNC(=Nc3ccccc3)SC2)c1C | -5 | 9 | -9 | 21 | 0 | 1 | ·
N#CC1=C(N)Oc2cc(O)ccc2C1c1ccncc1 (configuration not stated) | 6 | 0 | 1 | -28 | 3 | 0 | ·
Cc1cccn2c(=O)c(/C=N/O)c(NCc3ccccc3)nc12 | -15 | 5 | 7 | 43* | · | 4 | ·
COC(=O)c1ccc(C(=O)OC)c(=O)[nH]1 | -4 | 5 | 0 | 49* | · | 4 | ·
COc1ccc(-c2cc(C(=O)N3CCN(c4ccccc4O)CC3)c3ccccc3n2)cc1OC | 0 | 5 | -5 | 54* | · | 6 | +
CN1CCc2c1nc1ccccc1c2NC(=O)CN1CCCC1 | 3 | 3 | 4 | 41* | · | -7 | i
CCCN1CCN(C(=O)Cn2ncc3c([nH]c4ccc(C)cc43)c2=O)CC1 | -10 | -2 | -5 | 45* | · | 0 | i
COc1ncc(C2=CC(=O)CC(C)(C)C2)cn1 | 0 | 3 | -6 | -2 | · | 0 | ·
COc1cc(/C=C(\C#N)c2nc3ccc(C)cc3[nH]2)c([N+](=O)[O-])cc1OC | 5 | 6 | 7 | -14 | -2 | 16 | ·

Bioassay records: PubChem BioAssay, several laboratories
